Bioassay records (PubChem)
In the library only some 4.4% were active in any assay of this set; here they are far more common.
USP1-UAF1 inh – USP1/UAF1 (human) deubiquitinase inhibition; recombinant USP1/UAF1, Ub-Rhodamine cleavage fluorescence; O94782; AID 743255; actives 0.23% (n = 390,000); Potency, µM (doses to about 57.1 µM), for inactives: top-dose activity change, negative = inhibition, usual class: inhibitors; active = well fitted inhibition curve with a large enough effect; inconclusive = small, poorly fitted or top-dose-only effect; inactive = no such curve, though single readings can be large or run the other way; also: potency is read from the fitted curve at half-maximal effect; % is scaled to controls: 0 for no effect and ±100 for the full control effect; nearly all actives have a fitted effect of over 60% in size
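Step one: compound is pinned into 1nM USP1/UAF1 in HEPES pH 7.8 buffer with TCEP. Step two: 15 min room-temperature incubation. Step three: Ub-Rho (150nM final) starts cleavage, tracked by fluorescence over six one-minute reads.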
D1 potentiator – human D1 dopamine receptor positive modulation | actives 0.036% (n = 360,000) | HEK293 TREx D1 cells, calcium flux, dopamine EC20 potentiation | potentiation, % at 10 µM | P21728; in the data active = potentiation above about 30%; also: 0% is about no effect
Target sequence (P21728 whole entry, looked up): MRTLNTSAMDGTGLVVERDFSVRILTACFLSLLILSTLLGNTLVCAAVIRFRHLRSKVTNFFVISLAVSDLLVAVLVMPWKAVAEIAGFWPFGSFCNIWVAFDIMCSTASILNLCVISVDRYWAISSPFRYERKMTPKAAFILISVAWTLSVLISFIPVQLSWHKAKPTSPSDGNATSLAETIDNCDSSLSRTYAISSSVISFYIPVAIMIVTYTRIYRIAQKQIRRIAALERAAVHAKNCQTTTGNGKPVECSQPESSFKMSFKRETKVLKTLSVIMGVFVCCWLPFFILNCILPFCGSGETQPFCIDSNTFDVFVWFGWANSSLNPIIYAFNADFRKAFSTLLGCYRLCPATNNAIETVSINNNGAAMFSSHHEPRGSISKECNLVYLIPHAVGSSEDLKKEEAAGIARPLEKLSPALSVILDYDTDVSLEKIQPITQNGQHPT
TRHR agonist – activates the human TRH receptor | P34981 | TRHR cells, calcium flux fluo-8, FDSS agonist mode | activation, % at 2 µM | actives 0.18% (n = 360,000) | AID 493084; also: 0% is about no effect
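Fluo-8-loaded TRHR cells; 10 s baseline, compound added, kinetic Ca2+ fluorescence read 1/s, agonist mode.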
D1 ag – activates the human D1 dopamine receptor; activation, % at 2 µM; actives 1% (n = 360,000); HEK293 T-REx D1 cells, calcium flux, agonist mode; P21728; also: 0% is about no effect
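Agonism was scored from calcium flux recorded over 180 s (1 read/s) after pintool compound addition, following a 10-cycle baseline. Cells were inducible force-coupled HEK293 TREx D1, plated overnight at 30 C and loaded with no-wash calcium dye.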
D1 antagonist – antagonists of human D1 dopamine receptor. actives 3.2% (n = 360,000). activity change, negative = inhibition, % at 10 µM. P21728. HEK293 TREx D1 cells, calcium flux, dopamine EC80; hits give low values; in the data active = activity change below about -30%; also: % is scaled to controls: 0 for no effect and ±100 for the full control effect
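Inducible Hek293 Trex D1 cells (tetracycline, overnight, 30 C). Calcium dye 30–90 min RT. Antagonist mode: EC80 dopamine added after 180 s compound read.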
TRHR enhancer – TRH receptor (human) allosteric enhancement | enhancement, % at 2 µM | TRHR cells, fluo-8 calcium fluorescence, EC20 TRH enhancement | AID 493056 | P34981 | actives 0.66% (n = 360,000); in the data active = enhancement above about 30%; also: 0% is about no effect
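Enhancer read-out: after compound pinning and an initial kinetic agonist-mode read, an EC20 of TRH (10 nM final) was injected and fluo-8 calcium signal (Ex 480/Em 530) followed at 1 s/cycle for 100 cycles in TRHR-expressing cells.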
The depositor's hits bear a star; ? = inconclusive; · = no result given. Rule as the data show it, unless noted: active = activation above about 30%; inactive = the rest.

SMILES | USP1-UAF1 inh | D1 potentiator | TRHR agonist | D1 ag | D1 antagonist | TRHR enhancer
CCOc1ccccc1CN1CCc2nc(N3CCN(c4ccccc4F)CC3)ncc2C1 | -12% | 1 | 0 | 0 | 8 | -6
CCOc1ccc(-n2c(SCC(=O)Nc3ccc(CC)cc3)nc3c(oc4ccccc43)c2=O)cc1 | -5% | 0 | 0 | -2 | 6 | 5
CCOC(=O)c1ccc(NC(=O)C2Cc3ccccc3C(=O)O2)cc1 (configuration not stated) | 2% | -2 | 0 | 7 | -4 | -3
Cc1cccc(NC(=O)CSc2nnc(C3CC3)n2CC2CCCO2)c1C (configuration not stated) | -7% | -2 | 0 | 3 | -1 | -7
CC(C)c1ccc(NC(=S)NC2CCN(Cc3ccccc3)CC2)cc1 | -16% | -7 | 1 | 36* | -27 | 1
N#Cc1ccc(Cl)cc1NC(=O)COC(=O)[C@H](CCC(N)=O)NC(=O)c1ccc(F)cc1 | -18% | 1 | -1 | 2 | -32* | -4
FC(F)(F)c1ccccc1-n1ccnc1 | -26% | -1 | 0 | -2 | 4 | 2
CCCc1nn2c(=O)cc(COC(=O)c3ccco3)nc2s1 | 2% | -4 | 1 | 4 | 3 | 9
CN(C)/C=C1/C(=O)N(c2ccc([N+](=O)[O-])cc2)N=C1c1ccccc1 | · | -3 | -1 | 12 | -8 | 12
COc1ccc(OCc2nc3ccccc3[nH]2)cc1 | 11% | -6 | 0 | 1 | -2 | 2
CCOC(=O)c1cccc(NC(=O)C(CC(C)C)N2Cc3ccccc3C2=O)c1 (configuration not stated) | ? | 2 | 0 | -1 | 3 | 0
COc1ccc(N(CC(=O)N/N=C/c2ccc(-c3ccc([N+](=O)[O-])cc3)o2)S(=O)(=O)c2ccc(C)cc2)cc1 | -7% | -10 | 3 | 73* | 8 | -1
CCOCCCNc1nc2c(C)cccn2c(=O)c1/C=C1\SC(=S)N(C(C)CC)C1=O (configuration not stated) | -82% | 0 | 21 | 114* | -7 | 2
CCC(=O)Oc1c(Sc2ccc(Cl)cc2)c(C)nn1C(C)(C)C | -14% | 2 | 0 | 5 | 12 | 1
COc1ccccc1CNC(=O)c1ccc(-c2nc(CN3CCc4ccccc43)c(C)o2)cc1 | -35% | -2 | 0 | 1 | -4 | 1
COc1ccccc1C(=O)Nc1cccc(C(=O)OCc2cc(=O)n3nc(C4CC4)sc3n2)c1 | ? | 0 | -1 | 1 | 1 | -1
Cc1cc(C)cc(NC(=O)CSc2nnc(-c3cc4occc4n3C)n2-c2ccccc2C)c1 | -17% | -3 | 0 | 3 | 8 | 2
N=c1n(CCN2CCCCC2)c2ccccc2n1CC(O)COc1ccc(Cl)cc1Cl (configuration not stated) | 10% | -3 | 8 | 195* | 1 | -1
Cc1ccc(S(=O)(=O)C(CNC(=O)C(=O)NCc2ccc(Cl)cc2)c2cccs2)cc1 (configuration not stated) | 10% | -2 | 0 | 11 | · | -11
COc1ccc(NC(=O)Cn2cnc3ccc(S(=O)(=O)N4CCC(C)CC4)cc3c2=O)cc1OC | -5% | 2 | 3 | 1 | -3 | -3
Cc1cccc(-n2ncc3c(NCCCn4ccnc4)ncnc32)c1 | -7% | 0 | 0 | 1 | 13 | 1
CC(C)C(=O)N1CCc2cc(-c3csc(N)n3)ccc21 | -12% | -6 | 0 | 2 | -43* | 4
COc1ccc(NC(=O)C(C)N(c2ccccc2)S(C)(=O)=O)cc1 (configuration not stated) | 1% | -1 | -1 | -1 | -7 | 5
CCc1ccc(N(CC(=O)NC2CCCC2)C(=O)CCC(=O)Nc2ccccn2)cc1 | -17% | 0 | 1 | 0 | -1 | 31*
Cc1nc2cc(-c3cccc(F)c3)nn2c(C)c1CCC(=O)NC(C)CCc1ccco1 (configuration not stated) | 0% | · | 0 | 5 | -35* | 4
CCn1c(SCc2cccc(Br)c2)nnc1-c1nonc1NC(C)=O | -16% | 3 | -1 | 7 | 13 | -6
c1ccc(CCn2c(SCc3ccccc3)nnc2-c2ccncc2)cc1 | -6% | -3 | 0 | 35* | -5 | 10
CCOC(=O)N1CCN(C(=O)c2cc3cc(Br)ccc3oc2=O)CC1 | -9% | 4 | 0 | 0 | -1 | 41*
